Measurements taken from PubChem BioAssay AID1159580 (chemical genetic matrix, 2015).
About 2,000 (36%) of roughly 5,500 compounds were called active. About 18% were inconclusive and are not listed. No stated cut-off is given here; in the data, active means normalized growth mostly below about 0.91 (no sharp cut-off); inconclusive means no clear call, values can overlap the other calls; inactive means mostly above about 0.92. The list shows a part of the results.

Test: chemical genetic growth profiling, strain panel (AID 1159580);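 further: tested at 20 µM; growth read once vehicle control cultures reached saturation at 30 °C; 1 = growth at the plate median or of vehicle wells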
Conditions: S. cerevisiae deletion strains, growth OD
[1] = locus YAL040C, strain CLN3, stronger effect = lower value
[2] = locus YDR363W, strain ESC2, stronger effect = lower value
[3] = locus YER002W, strain NOP16, stronger effect = lower value
[4] = locus YGR078C, strain PAC10, stronger effect = lower value
[5] = locus YMR263W, strain SAP30, stronger effect = lower value
[6] = locus YMR307W, strain GAS1, stronger effect = lower value
[7] = locus YNL128W, strain TEP1, stronger effect = lower value
[8] = locus YNL175C, strain NOP13, stronger effect = lower value
[9] = locus YNL197C, strain WHI3, stronger effect = lower value
[10] = locus YNL224C, strain SQS1, stronger effect = lower value
[11] = locus YOR083W, strain WHI5 (second series), stronger effect = lower value
[12] = locus YPL241C, strain CIN2, stronger effect = lower value

Measured: normalized growth

CC(=O)O[C@]1(C(C)=O)CC[C@H]2[C@@H]3C=C(Cl)C4=CC(=O)[C@@H]5C[C@@H]5[C@]4(C)[C@H]3CC[C@@]21C
inactive: [1] 0.994 | [2] 0.976 | [3] 1.02 | [4] 0.985 | [5] 0.993 | [6] 0.975 | [7] 0.993 | locus YNL153C, strain GIM3, stronger effect = lower value 1.05 | [8] 1.03 | [9] 0.966 | [10] 0.975 | locus YNL322C, strain KRE1, stronger effect = lower value 0.988 | [11] 0.979 | locus YPL055C, strain LGE1, stronger effect = lower value 1 | [12] 1

Nc1nc2c(ncn2COC(CO)CO)c(=O)[nH]1
inactive: [1] 1.05 | locus YCL061C, strain MRC1 (second series), stronger effect = lower value 1.01 | locus YDR150W, strain NUM1, stronger effect = lower value 1.01 | [2] 1.03 | [3] 1.01 | [4] 0.999 | [5] 1.01 | [6] 0.99 | [7] 0.992 | [8] 1.01 | [9] 1.01 | [10] 0.997 | [11] 1.03 | [12] 1.01

COc1cc2c(cc1OC)-c1c(oc3cc(O)cc(O)c3c1=O)CO2
inactive: locus YAL021C, strain ccr4, stronger effect = lower value 1.02 | locus YAL026C, strain drs2, stronger effect = lower value 1.01 | locus YAL030W, strain snc1, stronger effect = lower value 1.01 | locus YBL061C, strain skt5, stronger effect = lower value 1.01 | locus YBR009C, strain hhf1, stronger effect = lower value 1.02 | locus YBR023C, strain chs3, stronger effect = lower value 1.02 | locus YBR171W, strain sec66, stronger effect = lower value 1.03 | locus YBR231C, strain swc5, stronger effect = lower value 1.02 | locus YBR279W, strain paf1, stronger effect = lower value 1.02 | locus YCL011C, strain gbp2, stronger effect = lower value 1.01 | locus YCL016C, strain dcc1, stronger effect = lower value 1.02 | locus YCL061C, strain MRC1, stronger effect = lower value 1.01 | locus YCL069W, strain vba3, stronger effect = lower value 1.01 | locus YCR088W, strain abp1, stronger effect = lower value 1.02 | locus YDL005C, strain med2, stronger effect = lower value 1.04 | locus YDL040C, strain nat1, stronger effect = lower value 1.01 | locus YDR001C, strain nth1, stronger effect = lower value 1.01 | locus YDR069C, strain doa4, stronger effect = lower value 1.02 | locus YDR137W, strain rgp1, stronger effect = lower value 1 | locus YDR159W, strain sac3, stronger effect = lower value 1.04 | locus YDR195W, strain ref2 1.04 | locus YDR297W, strain sur2, stronger effect = lower value 1.02 | locus YDR334W, strain swr1, stronger effect = lower value 1.01 | locus YDR335W, strain msn5, stronger effect = lower value 1.03 | locus YDR392W, strain spt3, stronger effect = lower value 1.01 | locus YEL003W, strain gim4, stronger effect = lower value 1.02 | locus YEL037C, strain rad23, stronger effect = lower value 1.01 | locus YEL061C, strain CIN8 (second series), stronger effect = lower value 1.01 | locus YER015W, strain faa2, stronger effect = lower value 1.02 | locus YER016W, strain bim1, stronger effect = lower value 1.01 | locus YER111C, strain swi4, stronger effect = lower value 1.03 | locus YER155C, strain BEM2 (second series), stronger effect = lower value 1.03 | locus YFR010W, strain ubp6, stronger effect = lower value 1.02 | locus YGL167C, strain pmr1, stronger effect = lower value 1.02 | locus YGL173C, strain kem1, stronger effect = lower value 1.03 | locus YGL227W, strain vid30, stronger effect = lower value 1.03 | locus YGL240W, strain doc1, stronger effect = lower value 1.02 | locus YGL253W, strain hxk2, stronger effect = lower value 1.02 | locus YHR013C, strain ard1, stronger effect = lower value 1.01 | locus YHR027C, strain rpn1, stronger effect = lower value 1.03 | locus YHR030C, strain SLT2, stronger effect = lower value 1.05 | locus YHR079C, strain IRE1, stronger effect = lower value 1.04 | locus YHR142W, strain chs7, stronger effect = lower value 1.01 | locus YJL092W, strain hpr5, stronger effect = lower value 1.02 | locus YJL095W, strain BCK1 (second series), stronger effect = lower value 1.01 | locus YJL095W, strain BCK1, stronger effect = lower value 1.05 | locus YJL115W, strain asf1, stronger effect = lower value 1.01 | locus YJL129C, strain trk1, stronger effect = lower value 1.03 | locus YJL154C, strain vps35, stronger effect = lower value 1.02 | locus YJL164C, strain tpk1, stronger effect = lower value 0.995 | locus YJL166W, strain qcr8, stronger effect = lower value 1.01 | locus YJL187C, strain SWE1, stronger effect = lower value 1.02 | locus YJR066W, strain TOR1, stronger effect = lower value 0.999 | locus YKL160W, strain elf1, stronger effect = lower value 1.02 | locus YKR026C, strain gcn3, stronger effect = lower value 1.02 | locus YKR091W, strain srl3, stronger effect = lower value 1.02 | locus YLL001W, strain dnm1, stronger effect = lower value 1.02 | locus YLL026W, stronger effect = lower value 1.01 | locus YLL041C, strain sdh2, stronger effect = lower value 0.973 | locus YLR027C, strain aat2, stronger effect = lower value 1.01 | locus YLR113W, strain HOG1, stronger effect = lower value 1.08 | locus YLR221C, strain rsa3, stronger effect = lower value 1.02 | locus YLR258W, strain gsy2, stronger effect = lower value 1.02 | locus YLR262C, strain YPT6 (second series), stronger effect = lower value 1.01 | locus YLR320W, strain mms22, stronger effect = lower value 1.03 | locus YLR342W, strain FKS1, stronger effect = lower value 1.02 | locus YLR357W, strain rsc2, stronger effect = lower value 1.01 | locus YLR370C, strain arc18, stronger effect = lower value 1.02 | locus YLR384C, strain iki3, stronger effect = lower value 1.03 | locus YML120C, strain ndi1, stronger effect = lower value 1.01 | locus YMR058W, strain fet3, stronger effect = lower value 1.02 | locus YMR125W, strain sto1, stronger effect = lower value 1.02 | locus YMR129W, stronger effect = lower value 1.02 | locus YMR205C, strain PFK2, stronger effect = lower value 1.02 | locus YMR231W, strain pep5, stronger effect = lower value 1.02 | locus YNL071W, strain lat1, stronger effect = lower value 1.01 | locus YNL183C, strain NPR1, stronger effect = lower value 0.988 | locus YNL209W, strain ssb2, stronger effect = lower value 1.02 | locus YNL248C, strain rpa49, stronger effect = lower value 1.02 | locus YNL322C, strain KRE1 (second series), stronger effect = lower value 1.02 | locus YNR049C, strain mso1, stronger effect = lower value 1.02 | locus YOR001W, strain rrp6, stronger effect = lower value 1.04 | locus YOR070C, strain gyp1, stronger effect = lower value 1.02 | locus YOR080W, strain dia2, stronger effect = lower value 1.02 | locus YOR083W, strain WHI5, stronger effect = lower value 1 | locus YOR106W, strain vam3, stronger effect = lower value 1.05 | locus YOR231W, strain MKK1, stronger effect = lower value 1.05 | locus YOR265W, strain rbl2, stronger effect = lower value 1.01 | locus YOR270C, strain vph1, stronger effect = lower value 1.02 | locus YOR290C, strain snf2, stronger effect = lower value 1.02 | locus YPL051W, strain arl3, stronger effect = lower value 1 | locus YPL078C, strain atp4, stronger effect = lower value 1.02 | locus YPL106C, strain sse1, stronger effect = lower value 1.02 | locus YPL240C, strain hsp82, stronger effect = lower value 1.02 | locus YPL256C, strain CLN2, stronger effect = lower value 1.05
